{"source": "the supplement of paper PMC12669032", "note": "A number with no mark means an inactive call.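 The calls were made as follows: active = AUC reduced over 20% with Padj below 0.05 in at least 2 of 3 replicates; inactive = otherwise.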"}
{"system": "Roseburia intestinalis", "test": "growth AUC relative to DMSO control (median of replicates) (fraction); higher = more growth (less inhibition), active = hit call of the paper", "settings": "20 µM; 24 h", "in_short": "(§1)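 Each value is the median of three biological replicates, grown on separate days, of a gut bacterial monoculture incubated anaerobically at 37 °C in mGAM with 20 µM compound (1% DMSO). Cultures started at OD600 0.05 and were read at OD600 hourly for 24 h, with the minimum OD set to 0. Area under the growth curve was normalised to the plate median of solvent-only wells, or to row and column medians on the industrial chemical plate.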"}
{"smiles": "CCOCOc1ccc(C(=O)Nc2cccc(Cl)c2Cl)cc1", "growth AUC": 1}
{"smiles": "COC(=O)[C@@H](C)Oc1ccc(Oc2ncc(C(F)(F)F)cc2Cl)cc1", "growth AUC": 1}
{"smiles": "CC(C)c1nn(C(=O)NC(C)(C)C)c(=O)n1N", "growth AUC": 1.02}
{"smiles": "O=S(=O)(Oc1ccc(Cl)cc1)c1ccccc1", "growth AUC": 0.988}
{"smiles": "CN(C(=O)NC(C)(C)c1ccccc1)c1ccccc1", "growth AUC": 1.02}
{"smiles": "CCCCCCCC(=O)Oc1c(Br)cc(C#N)cc1Br", "growth AUC": 0.935}
{"smiles": "COc1cc(OC)nc(Sc2cccc3c2C(=O)OC3C)n1", "note": "(stereo not drawn)", "growth AUC": 0.988}
{"smiles": "C=CCc1ccc(O)c(OC)c1", "growth AUC": 0.937}
{"smiles": "COc1ccc(Cl)c(Cl)c1Cl", "growth AUC": 0.999}
{"smiles": "COc1c(I)cc(C#N)cc1I", "growth AUC": 0.989}
{"smiles": "COC(=O)c1ccc(I)cc1S(=O)(=O)[N-]C(=O)Nc1nc(C)nc(OC)n1.[Na+]", "growth AUC": 0.934}
{"smiles": "COC(=O)C(C)Oc1ccc(Oc2ncc(C(F)(F)F)cc2Cl)cc1", "note": "(stereo not drawn)", "growth AUC": 1.01}
{"smiles": "CCSC(=O)COc1ccc(Cl)cc1C", "growth AUC": 0.969}
{"smiles": "CN(C)C=O", "growth AUC": 1.1}
{"smiles": "CCOC(=O)Cc1[nH]nc2ccc(Cl)cc12", "growth AUC": 1.14}
{"smiles": "Nc1cccc(O)c1", "growth AUC": 0.989}
{"smiles": "C/C=C/C=C/CCCCCCCO", "growth AUC": 1}
{"smiles": "COC(=O)c1c(Cl)ccc(Cl)c1OC", "growth AUC": 0.982}
{"smiles": "CC(C)N(C(=O)CS(=O)(=O)[O-])c1ccc(F)cc1.[Na+]", "growth AUC": 1.03}
{"smiles": "O=C1NCC[n+]2ccccc21.[Br-]", "growth AUC": 0.992}
{"smiles": "CC(C)OC(=O)[C@@H](C)N(C(=O)c1ccccc1)c1ccc(F)c(Cl)c1", "growth AUC": 0.999}
{"smiles": "CCc1cccc(C)c1NC(=O)C(=O)O", "growth AUC": 0.953}
{"smiles": "CCc1nc2ncnn2c(N)c1CCCCCC(=O)O.Cl", "growth AUC": 0.955}
{"smiles": "O=C(O)COc1ccc(Cl)c2cccnc12", "growth AUC": 0.963}
{"smiles": "CCCC(C)(C)C(=O)Nc1ccc(Cl)cc1", "growth AUC": 0.945}
{"smiles": "COC(=O)C(C)Oc1ccc(Cl)cc1Cl", "note": "(stereo not drawn)", "growth AUC": 0.979}
{"smiles": "O.O=C(Nc1ccc(Cl)c(Cl)c1)Nc1cc(Cl)ccc1Oc1ccc(Cl)cc1S(=O)(=O)[O-].[Na+]", "growth AUC": "0.792 (active)"}
{"smiles": "O=C(Nc1ccc(F)cc1-c1ccc(Cl)c(Cl)c1)c1cn[nH]c1C(F)F", "growth AUC": 0.892}
{"smiles": "CN(C)C(N)=O", "growth AUC": 0.996}
{"smiles": "c1ccc2cc3c(ccc4ccccc43)cc2c1", "growth AUC": 1.01}
{"smiles": "CCOC(N)=O", "growth AUC": 1.05}
{"smiles": "O=C(O)COc1cc(N2C(=O)C3=C(CCCC3)C2=O)c(F)cc1Cl", "growth AUC": 0.987}
{"smiles": "COC(=O)c1ccc(C)cc1C1=NC(C)(C(C)C)C(=O)N1", "note": "(racemic)", "growth AUC": 0.934}
{"smiles": "Br[C@@H]1CC[C@@H](Br)[C@@H](Br)CC[C@H](Br)[C@H](Br)CC[C@H]1Br", "growth AUC": 1.43}
{"smiles": "CCOC(=O)NCCOc1ccc(Oc2ccccc2)cc1", "growth AUC": 0.984}
{"smiles": "CCCCCCCCCC[N+](C)(C)Cc1ccccc1.[Cl-]", "growth AUC": 0.885}
{"smiles": "CON(C(=O)c1cc(C)oc1C)C1CCCCC1", "growth AUC": 1.09}
{"smiles": "CCNc1nc(NC(C)(C)C)[nH]c(=O)n1", "growth AUC": 1.03}
{"smiles": "c1ccc2[nH]c(-c3cscn3)nc2c1", "growth AUC": 0.998}
{"system": "Streptococcus salivarius", "test": "growth AUC relative to DMSO control (median of replicates) (fraction); higher = more growth (less inhibition), active = hit call of the paper", "settings": "20 µM; 24 h", "in_short": "as §1"}
{"smiles": "CCOCOc1ccc(C(=O)Nc2cccc(Cl)c2Cl)cc1", "growth AUC": 0.989}
{"smiles": "COC(=O)[C@@H](C)Oc1ccc(Oc2ncc(C(F)(F)F)cc2Cl)cc1", "growth AUC": 0.984}
{"smiles": "CC(C)c1nn(C(=O)NC(C)(C)C)c(=O)n1N", "growth AUC": 1.01}
{"smiles": "O=S(=O)(Oc1ccc(Cl)cc1)c1ccccc1", "growth AUC": 0.955}
{"smiles": "CN(C(=O)NC(C)(C)c1ccccc1)c1ccccc1", "growth AUC": 0.933}
{"smiles": "CCCCCCCC(=O)Oc1c(Br)cc(C#N)cc1Br", "growth AUC": 0.937}
{"smiles": "COc1cc(OC)nc(Sc2cccc3c2C(=O)OC3C)n1", "note": "(stereo not drawn)", "growth AUC": 0.977}
{"smiles": "C=CCc1ccc(O)c(OC)c1", "growth AUC": 0.975}
{"smiles": "COc1ccc(Cl)c(Cl)c1Cl", "growth AUC": 1.06}
{"smiles": "COc1c(I)cc(C#N)cc1I", "growth AUC": 0.982}
{"smiles": "COC(=O)c1ccc(I)cc1S(=O)(=O)[N-]C(=O)Nc1nc(C)nc(OC)n1.[Na+]", "growth AUC": 0.948}
{"smiles": "COC(=O)C(C)Oc1ccc(Oc2ncc(C(F)(F)F)cc2Cl)cc1", "note": "(stereo not drawn)", "growth AUC": 0.954}
{"smiles": "CCSC(=O)COc1ccc(Cl)cc1C", "growth AUC": 0.915}
{"smiles": "CN(C)C=O", "growth AUC": 0.999}
{"smiles": "CCOC(=O)Cc1[nH]nc2ccc(Cl)cc12", "growth AUC": 1}
{"smiles": "Nc1cccc(O)c1", "growth AUC": 1.02}
{"smiles": "C/C=C/C=C/CCCCCCCO", "growth AUC": 0.994}
{"smiles": "COC(=O)c1c(Cl)ccc(Cl)c1OC", "growth AUC": 1.04}
{"smiles": "CC(C)N(C(=O)CS(=O)(=O)[O-])c1ccc(F)cc1.[Na+]", "growth AUC": 0.973}
{"smiles": "O=C1NCC[n+]2ccccc21.[Br-]", "growth AUC": 0.987}
{"smiles": "CC(C)OC(=O)[C@@H](C)N(C(=O)c1ccccc1)c1ccc(F)c(Cl)c1", "growth AUC": 1}
{"smiles": "CCc1cccc(C)c1NC(=O)C(=O)O", "growth AUC": 0.994}
{"smiles": "CCc1nc2ncnn2c(N)c1CCCCCC(=O)O.Cl", "growth AUC": 1.02}
{"smiles": "O=C(O)COc1ccc(Cl)c2cccnc12", "growth AUC": 1.05}
{"smiles": "CCCC(C)(C)C(=O)Nc1ccc(Cl)cc1", "growth AUC": 0.963}
{"smiles": "COC(=O)C(C)Oc1ccc(Cl)cc1Cl", "note": "(stereo not drawn)", "growth AUC": 0.991}
{"smiles": "O.O=C(Nc1ccc(Cl)c(Cl)c1)Nc1cc(Cl)ccc1Oc1ccc(Cl)cc1S(=O)(=O)[O-].[Na+]", "growth AUC": "0.478 (active)"}
{"smiles": "O=C(Nc1ccc(F)cc1-c1ccc(Cl)c(Cl)c1)c1cn[nH]c1C(F)F", "growth AUC": 0.945}
{"smiles": "CN(C)C(N)=O", "growth AUC": 1.02}
{"smiles": "c1ccc2cc3c(ccc4ccccc43)cc2c1", "growth AUC": 0.962}
{"smiles": "CCOC(N)=O", "growth AUC": 1.01}
{"smiles": "O=C(O)COc1cc(N2C(=O)C3=C(CCCC3)C2=O)c(F)cc1Cl", "growth AUC": 0.977}
{"smiles": "COC(=O)c1ccc(C)cc1C1=NC(C)(C(C)C)C(=O)N1", "note": "(racemic)", "growth AUC": 0.97}
{"smiles": "Br[C@@H]1CC[C@@H](Br)[C@@H](Br)CC[C@H](Br)[C@H](Br)CC[C@H]1Br", "growth AUC": 0.898}
{"smiles": "CCOC(=O)NCCOc1ccc(Oc2ccccc2)cc1", "growth AUC": 0.976}
{"smiles": "CCCCCCCCCC[N+](C)(C)Cc1ccccc1.[Cl-]", "growth AUC": 0.926}
{"smiles": "CON(C(=O)c1cc(C)oc1C)C1CCCCC1", "growth AUC": 0.989}
{"smiles": "CCNc1nc(NC(C)(C)C)[nH]c(=O)n1", "growth AUC": 1.03}
{"smiles": "c1ccc2[nH]c(-c3cscn3)nc2c1", "growth AUC": 0.937}
